Data published in PubChem BioAssay (NCI).
This is part of a sample that, as a whole, favours compounds with a hit. Of some 83,000 tested, about 20% had one in any assay.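 Note: values are percent growth. 100 is the growth of untreated cells, values between 100 and 0 indicate rising inhibition; between -100 and 0 indicates cell death.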 Calls of active or inactive are those of the source. Rule for the calls: active = growth percent below 10; inactive = the rest.

What was measured:
Assay in all cases: NCI-60 one-dose screen, 48 h (100 = growth as untreated, 0 = no growth, -100 = all killed)
Details in all cases: 10 µM unless noted
[1] = system: NCI-H23 lung
[2] = system: NCI-H226 lung
[3] = system: NCI-H322M lung
[4] = system: NCI-H460 lung
[5] = system: HOP-92 NSCLC
[6] = system: NCI-H522 lung
[7] = system: A549/ATCC NSCLC
[8] = system: 786-0 renal
[9] = system: DU-145 prostate
[10] = system: K-562 leukemia
[11] = system: MALME-3M melanoma
[12] = system: MDA-MB-231 breast
[13] = system: RXF 393 renal
[14] = system: SF-268 CNS
[15] = system: SF-295 CNS
[16] = system: SF-539 CNS
[17] = system: UACC-257 melanoma
[18] = system: M14 melanoma
[19] = system: HOP-62 NSCLC
[20] = system: COLO 205 colon

Row | Compound | growth [1] | growth [2] | growth [3] | growth [4] | growth [5] | growth [6] | growth [7] | growth [8] | growth [9] | growth [10] | growth [11] | growth [12] | growth [13] | growth [14] | growth [15] | growth [16] | growth [17] | growth [18] | growth [19] | growth [20]
1 | CN1CCN(C(=O)[C@]23CCC(C)(C)C[C@@H]2C2=CC[C@@H]4[C@@]5(C)Cc6c([nH]c7ccccc67)C(C)(C)[C@@H]5CC[C@@]4(C)[C@]2(C)CC3)CC1 | 93.3% (inactive) | 86.9% (inactive) | 88.6% (inactive) | 75.8% (inactive) | 70.7% (inactive) | 78.2% (inactive) | 69.4% (inactive) | 74.4% (inactive) | 84.6% (inactive) | 66.1% (inactive) | 90.2% (inactive) | 79% (inactive) | 80.1% (inactive) | 84.6% (inactive) | 92.2% (inactive) | 76.7% (inactive) | 86.1% (inactive) | 78% (inactive) | – | –
2 | C=C(C)[C@@H]1CC[C@@]2(C(=O)O)CC[C@]3(C)C(CCC4[C@@]5(C)CCC(OS(=O)(=O)c6ccccc6)C(C)(C)C5CC[C@]43C)C12 (stereo partly specified) | 37.2% (inactive) | 69.2% (inactive) | 73.6% (inactive) | 42.3% (inactive) | 51% (inactive) | 32.5% (inactive) | 17.8% (inactive) | 56.5% (inactive) | 55.4% (inactive) | 46.5% (inactive) | – | 67.4% (inactive) | 73.8% (inactive) | 70.6% (inactive) | -32.7% (active) | 52.4% (inactive) | 32% (inactive) | 60.8% (inactive) | – | –
3 | O=[N+]([O-])c1ccc(-c2cc3c(Nc4ccc(Cl)c(C(F)(F)F)c4)ncnc3s2)cc1 | -6.97% (active) | 20.1% (inactive) | 20.9% (inactive) | 4.13% (active) | -14.3% (active) | -1.24% (active) | 10.1% (inactive) | 19.2% (inactive) | 23% (inactive) | – | -22.8% (active) | 5.95% (active) | 5.99% (active) | 24.3% (inactive) | -6.39% (active) | 14.9% (inactive) | -18.6% (active) | 19.4% (inactive) | – | –
4 | N#C/C(=C\c1ccc(Br)cc1)n1nnc2cc(Cl)c(Cl)cc21 | 32.3% (inactive) | 36.3% (inactive) | 56.7% (inactive) | 56.7% (inactive) | 33.2% (inactive) | 6.95% (active) | 67.4% (inactive) | 43.8% (inactive) | 34% (inactive) | 8.99% (active) | 67.5% (inactive) | 33% (inactive) | -6.31% (active) | 59.2% (inactive) | 65.8% (inactive) | 49.8% (inactive) | 52.4% (inactive) | 31.3% (inactive) | – | –
5 | CCN(CCO)CC(=O)c1cc(Cl)cc(Cl)c1Cl | 96.6% (inactive) | 88.6% (inactive) | 101% (inactive) | 105% (inactive) | – | 67.6% (inactive) | 96.1% (inactive) | 98.1% (inactive) | 103% (inactive) | 99.2% (inactive) | 98.2% (inactive) | 103% (inactive) | 93.7% (inactive) | 97.5% (inactive) | 97.8% (inactive) | 104% (inactive) | 102% (inactive) | 99.2% (inactive) | – | –
6 | CCN(CC)CCCNC(=O)c1ccc(N)cc1 | 101% (inactive) | 101% (inactive) | 94.7% (inactive) | 103% (inactive) | 101% (inactive) | 101% (inactive) | 105% (inactive) | 100% (inactive) | – | 35.8% (inactive) | 94.3% (inactive) | 104% (inactive) | 110% (inactive) | 102% (inactive) | 99.3% (inactive) | 106% (inactive) | 92.9% (inactive) | 98.7% (inactive) | – | –
7 | CC(C)(C)Nc1c(-c2c3ccccc3cc3ccccc23)nc2ccccn12 | 77.4% (inactive) | 83.9% (inactive) | 71.2% (inactive) | – | 45% (inactive) | 59.1% (inactive) | 49.4% (inactive) | 72% (inactive) | 92.7% (inactive) | 42% (inactive) | 80.6% (inactive) | 80.7% (inactive) | 82.4% (inactive) | 82.9% (inactive) | 69.7% (inactive) | 78.2% (inactive) | 75.5% (inactive) | 70.3% (inactive) | – | –
8 | COc1cc(C(=O)/C=C/c2c(-c3ccc(F)cc3)nc3ncccn23)cc(OC)c1OC | 39.3% (inactive) | 63.4% (inactive) | 69.9% (inactive) | 21.6% (inactive) | – | -0.92% (active) | 61.1% (inactive) | 70.7% (inactive) | 31.8% (inactive) | 17.9% (inactive) | 50.7% (inactive) | 64.4% (inactive) | 13.6% (inactive) | 51% (inactive) | 56.4% (inactive) | 28.5% (inactive) | 47% (inactive) | – | – | –
9 | COc1ccc(/C=C(\C#N)n2nnc3cc(F)c(F)cc32)c(OC)c1OC | 71.8% (inactive) | 83% (inactive) | 76% (inactive) | 71.4% (inactive) | 83.5% (inactive) | 51.4% (inactive) | 84.2% (inactive) | 93.9% (inactive) | 24.5% (inactive) | 23% (inactive) | 93.4% (inactive) | 61.7% (inactive) | 41.1% (inactive) | 83.5% (inactive) | 105% (inactive) | 92.1% (inactive) | 64.4% (inactive) | 72.7% (inactive) | – | –
10 | CC(C)c1ccc(C(=O)OC(=O)c2ccc(C(C)C)cc2)cc1 | 86.4% (inactive) | 97.9% (inactive) | 88.8% (inactive) | 96.3% (inactive) | 87.8% (inactive) | 85.3% (inactive) | 103% (inactive) | 95.8% (inactive) | 119% (inactive) | 74.7% (inactive) | 86.3% (inactive) | 116% (inactive) | 98.5% (inactive) | 103% (inactive) | 98.9% (inactive) | 108% (inactive) | 105% (inactive) | 94.5% (inactive) | – | –
11 | CN(C)c1ccc(C#Cc2c(F)cccc2Cl)cc1 | 70.6% (inactive) | 90.4% (inactive) | 86.7% (inactive) | – | – | 65.1% (inactive) | 87.5% (inactive) | 112% (inactive) | 101% (inactive) | 95.5% (inactive) | 93.4% (inactive) | 66.2% (inactive) | 112% (inactive) | 87.7% (inactive) | 76.5% (inactive) | 94.6% (inactive) | 91.2% (inactive) | 100% (inactive) | 71.8% (inactive) | –
12 | N#Cc1c(-c2ccccc2)nc(SCC2CO2)nc1N1CCOCC1 (stereo unspecified) | 71.4% (inactive) | 75% (inactive) | 65.8% (inactive) | 67.6% (inactive) | 18.3% (inactive) | 57.9% (inactive) | 83.8% (inactive) | 65.5% (inactive) | 87.5% (inactive) | 97.4% (inactive) | 25.7% (inactive) | 71.4% (inactive) | 31.5% (inactive) | 69.7% (inactive) | 9.14% (active) | 85.6% (inactive) | 69.2% (inactive) | 84% (inactive) | – | –
13 | O=C1CC(c2ccc3c(c2)OCO3)Nc2cc3c(cc21)OCO3 (stereo unspecified) | 44.5% (inactive) | 64.5% (inactive) | 57.5% (inactive) | – | – | -9.02% (active) | – | 30.8% (inactive) | 15.3% (inactive) | 10.2% (inactive) | 75.2% (inactive) | 24.7% (inactive) | -11.2% (active) | 44% (inactive) | 7.59% (active) | 6.5% (active) | 39.6% (inactive) | – | 29.7% (inactive) | -27.1% (active)
14 | NC(=O)CC1(O)C=C(Br)C(=O)C(Br)=C1 | 57.3% (inactive) | -57.6% (active) | 113% (inactive) | 104% (inactive) | -50.9% (active) | -49.7% (active) | 112% (inactive) | 70.8% (inactive) | 105% (inactive) | -29.6% (active) | -34.3% (active) | 113% (inactive) | -32.6% (active) | 89.3% (inactive) | 115% (inactive) | 96.1% (inactive) | 80.9% (inactive) | – | – | -66.1% (active)
15 | O=c1[nH]c(NCc2nnnn2-c2ccc(Br)cc2)nc2sc3c(c12)CCCC3 | 97.6% (inactive) | 94.3% (inactive) | 91.1% (inactive) | 100% (inactive) | 94.5% (inactive) | 72.2% (inactive) | – | 88% (inactive) | 106% (inactive) | – | 112% (inactive) | 92.4% (inactive) | 103% (inactive) | 98.7% (inactive) | 92.1% (inactive) | 95.9% (inactive) | 96% (inactive) | – | – | 97.9% (inactive)
16 | N#Cc1c(N)n2c(nc1=Nc1ccc([N+](=O)[O-])cc1)sc1cc(Cl)ccc12 | 79% (inactive) | 88.4% (inactive) | 96% (inactive) | 86.9% (inactive) | 57.6% (inactive) | 77% (inactive) | 106% (inactive) | 109% (inactive) | 107% (inactive) | 74.4% (inactive) | 90.6% (inactive) | 74.5% (inactive) | 114% (inactive) | 95.4% (inactive) | -4.01% (active) | 107% (inactive) | 109% (inactive) | 105% (inactive) | – | –
